Data from PubChem BioAssay (NCATS).
Records with an inconclusive call do not appear. Activity calls are given as the source filed them. Calls follow the shape of the dose curve; as a rule, active = well fitted curve in either direction with a large enough effect (not every such curve was filed as active); inconclusive = small, poorly fitted or top-dose-only effect, or another doubt; inactive = flat fitted curve, though single readings scatter.

Assay: Stat Signaling Pathway (AID 446);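 also: ME-180 cervical cancer cells given 40 pM IL-6 alongside compound; SIE-controlled beta-lactamase reporter measured as 460/530 nm FRET emission ratio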
Details: ME-180 SIE beta-lactamase reporter, IL-6 stimulated, 5 h; at 17.2 µM (top of the series) unless noted
Procedure, shortened: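 ME-180 cells carrying a SIE-driven beta-lactamase reporter are stimulated with 40 pM IL-6 for 5 h at 37C in the presence of compound. The 460/530 nm FRET substrate ratio is read after 2.5 h at RT. Data are normalised to 300 pM IL-6 and to 125 nM JAK inhibitor controls.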
% is scaled to controls: 0 for no effect and ±100 for the full control effect.

activity, negative = inhibition, inactive:
CCCNC(=O)N(C)c1nncnc1C(=O)NC -3.2%, Cc1cc(C)nc(N(C#N)S(=O)(=O)c2ccccc2Cl)n1 -19.9%, COc1ccc(N2C(=O)CN=C2Nc2nc(C)cc(C)n2)cc1 4.62%, C=CCn1cnc2c(c1=O)c1nc3ccccc3nc1n2-c1ccc(C)cc1 -8.6%, CC1(C)Cc2ccccc2-c2c1c(=O)n(-c1ccccc1)c1nnnn21 2.44%, O=S(=O)(c1ccccc1)N1CCC(N2CCN(c3ccccc3)CC2)CC1 5.78%, Cc1c(NC(=O)C(CC(=O)O)NCc2ccco2)c(=O)n(-c2ccccc2)n1C (stereo not given) 1.34%, CC1=C(c2ccc(Cl)cc2)[N+](=O)C(C)(C)N1[O-] -0.945%, COc1ccc(CNC(=O)[C@H](C)NC(=O)C2CCN(S(=O)(=O)c3ccc(C)cc3)CC2)cc1 2.4%, Cc1cc(=O)oc2cc(OCC(=O)NCc3cccnc3)ccc12 -2.73%, Cn1c(OCc2cccnc2)nc2c1c(=O)n(Cc1ccc(Cl)cc1)c(=O)n2C -15.9%, COC(=O)c1ccc(C2/C(=C(\O)c3cccc(OC)c3)C(=O)C(=O)N2CCCN(C)C)cc1 (stereo not given) 5.36%, CN(C)CCCOC(=O)C1c2ccccc2Oc2ccccc21 -0.433%, CCCCCc1nc2sc3c(c2c(=O)n1N)CCC3 -13%, N#C/C(C(=O)N1CCOCC1)=C1/SC(Cc2ccccc2)C(=O)N1c1ccccc1 (stereo not given) -8.3%, Cc1nnc2n(-c3ccccc3)c(=O)c3c4c(sc3n12)COC(C(C)C)C4 (stereo not given) 4.52%, COc1ccc2c(=O)c(-c3nc(C)cs3)coc2c1 12.4%, Cc1cc(=O)oc(C)c1C(=O)NCCc1ccccc1 14.6%, CC(C)Cc1[nH]c(=O)c(C#N)c2c1CCCC2 8.54%, COc1ccc(/C=N/n2cncn2)cc1COc1ccc(NC(C)=O)cc1 -3.18%, O=c1c(-c2ccc(Cl)cc2)[n+]([O-])c2ccccc2n1O -2.31%, C/C(NC(=O)c1ccccc1F)=C1\C(=O)C[C@@H]2[C@H]1C2(C)C -6.06%, COc1cccc(C2/C(=C(/O)c3cnn(-c4ccccc4)c3C)C(=O)C(=O)N2CCN(C)C)c1 (stereo not given) -11.2%, N#Cc1c(NCCN)nc(NCc2ccccc2)c2c1CCN(Cc1ccccc1)C2 -5.14%, COc1ccc(C(=O)Cn2c(N3CCCCC3)nc3c2c(=O)n(C)c(=O)n3C)cc1OC -0.755%, COc1ccc(-c2nc3n(c2Br)CCC3)cc1 0.643%, CCOC(=O)c1ccc(CSc2ncn[nH]2)o1 5.39%, CCOc1ccc(CCNC(=O)C(O)c2ccccc2)cc1 (stereo not given) 18.6%, CN(CCNC(=O)c1ccc(/C=N/O)nc1)Cc1ccccc1 -0.957%, COC(=O)CSc1nc(C)c(C(C)=O)cc1C#N 7.71%, O=C(NCCCn1ccnc1)C(Cc1ccccc1)N1C(=O)c2ccccc2C1=O (stereo not given) 5.97%, Cn1ncc(N=Cc2ccccc2O)c1C(=O)Nc1ccccc1 0.0885%, O=C(COc1ccc(F)cc1)OCCN1CCOCC1 11.3%, O=C1OC(N2CCN(C/C=C/c3ccccc3)CC2)c2ccccc21 (stereo not given) 0.214%, CC(=O)O[C@@]12CO[C@@H]1C[C@H](O)[C@@]1(C)C(=O)[C@H](O)C3=C(C)[C@@H](OC(=O)[C@H](O)[C@@H](NC(=O)OC(C)(C)C)c4ccccc4)C[C@](O)([C@@H](OC(=O)c4ccccc4)[C@H]21)C3(C)C -5.76%, CCN(CC)CCn1c(O)c(N=O)c2ccccc21 14.5%, CCN(CC)CCOC(=O)C1(c2ccc(OC)c(OC)c2)CCCC1 11%, CCCOc1ccccc1C(=O)NCCCC(=O)O 8.1%, Cc1ccc(C2C(C(=O)c3cc4ccccc4o3)=C(O)C(=O)N2CCN(C)C)o1 (stereo not given) -0.311%, CN(C)c1cccc2c(S(=O)(=O)N3CCOCC3)cccc12 7.43%
